Assay results published in article PMC11006913.
Positions count from the first letter of the chain named.

biological target: ALX4 (Homo sapiens, UniProt Q9H161 200-286, Q225E); assay: PBM; 200 nM protein, PBS; conditions: dsDNA, one strand shown
Sequence (Q9H161 200-286 Q225E): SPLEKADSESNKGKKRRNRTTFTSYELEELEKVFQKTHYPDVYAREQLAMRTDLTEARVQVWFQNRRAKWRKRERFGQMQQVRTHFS

| Sequence | binding signal |
| --- | --- |
| AAGTAATT | 12 upbm affinity estimate (log intensity, higher = more binding, comparable within an allelic series) |

biological target: HOXA2 (Homo sapiens, UniProt O43364 129-215, R185T); assay: PBM; 200 nM protein, PBS; conditions: dsDNA, one strand shown
Sequence (O43364 129-215 R185T): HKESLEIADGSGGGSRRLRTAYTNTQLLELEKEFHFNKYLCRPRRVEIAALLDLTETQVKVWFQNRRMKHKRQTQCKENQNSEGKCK

| Sequence | binding signal |
| --- | --- |
| CCGCAGAC | 7.17 upbm affinity estimate (log intensity, higher = more binding, comparable within an allelic series) |
| GCTGCAGC | 7.32 upbm affinity estimate (log intensity, higher = more binding, comparable within an allelic series) |
| GAGGCACC | 7.41 upbm affinity estimate (log intensity, higher = more binding, comparable within an allelic series) |

biological target: MSX2 (Homo sapiens, UniProt P35548 130-214, R199I); assay: PBM; 200 nM protein, PBS; conditions: dsDNA, one strand shown
Sequence (P35548 130-214 R199I): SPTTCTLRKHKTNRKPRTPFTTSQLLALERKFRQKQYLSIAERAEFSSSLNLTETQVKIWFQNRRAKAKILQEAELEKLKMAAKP

| Sequence | binding signal |
| --- | --- |
| CCTGCGAG | 9.6 upbm affinity estimate (log intensity, higher = more binding, comparable within an allelic series) |
| GCTGCAGC | 9.55 upbm affinity estimate (log intensity, higher = more binding, comparable within an allelic series) |
| CAGCCCGC | 9.36 upbm affinity estimate (log intensity, higher = more binding, comparable within an allelic series) |
| AGGAGGCG | 9.45 upbm affinity estimate (log intensity, higher = more binding, comparable within an allelic series) |
| CAGCCGGC | 9.43 upbm affinity estimate (log intensity, higher = more binding, comparable within an allelic series) |
| ACGGAGGC | 9.59 upbm affinity estimate (log intensity, higher = more binding, comparable within an allelic series) |
| CCGTCTAG | 9.52 upbm affinity estimate (log intensity, higher = more binding, comparable within an allelic series) |
| CGTGGAGC | 9.58 upbm affinity estimate (log intensity, higher = more binding, comparable within an allelic series) |

biological target: ALX1 (Homo sapiens, UniProt Q15699 118-204, L144V); assay: PBM; 200 nM protein, PBS; conditions: dsDNA, one strand shown
Sequence (Q15699 118-204 L144V): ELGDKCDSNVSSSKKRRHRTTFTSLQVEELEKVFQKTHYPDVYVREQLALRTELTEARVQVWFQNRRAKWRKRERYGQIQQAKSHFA

| Sequence | binding signal |
| --- | --- |
| AATTAAAG | 11.4 upbm affinity estimate (log intensity, higher = more binding, comparable within an allelic series) |
| AAATTAGT | 11.4 upbm affinity estimate (log intensity, higher = more binding, comparable within an allelic series) |
| GAGGACTC | 6.41 upbm affinity estimate (log intensity, higher = more binding, comparable within an allelic series) |
| AATTATGT | 11.4 upbm affinity estimate (log intensity, higher = more binding, comparable within an allelic series) |
| GACCGTCC | 6.23 upbm affinity estimate (log intensity, higher = more binding, comparable within an allelic series) |
| ACCCTCGG | 6.49 upbm affinity estimate (log intensity, higher = more binding, comparable within an allelic series) |
| AATTTTCA | 9.64 upbm affinity estimate (log intensity, higher = more binding, comparable within an allelic series) |
| GACTGGAC | 6.55 upbm affinity estimate (log intensity, higher = more binding, comparable within an allelic series) |

biological target: ALX3 (Homo sapiens, UniProt O95076 139-225, N203Q); assay: PBM; 200 nM protein, PBS; conditions: dsDNA, one strand shown
Sequence (O95076 139-225 N203Q): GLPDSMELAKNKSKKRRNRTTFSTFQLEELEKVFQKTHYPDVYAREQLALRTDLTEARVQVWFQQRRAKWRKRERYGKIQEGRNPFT

| Sequence | binding signal |
| --- | --- |
| AATTAAAG | 8.35 upbm affinity estimate (log intensity, higher = more binding, comparable within an allelic series) |
| ACGGAGGC | 7.76 upbm affinity estimate (log intensity, higher = more binding, comparable within an allelic series) |
| GAGAGCGC | 7.72 upbm affinity estimate (log intensity, higher = more binding, comparable within an allelic series) |
| GAGGCACC | 7.66 upbm affinity estimate (log intensity, higher = more binding, comparable within an allelic series) |
| CATATTAA | 8.63 upbm affinity estimate (log intensity, higher = more binding, comparable within an allelic series) |

biological target: T1, PAX4 (Homo sapiens, UniProt O43316 9-242, R200Q); assay: PBM; 200 nM protein, PBS; conditions: dsDNA, one strand shown
T1 sequence: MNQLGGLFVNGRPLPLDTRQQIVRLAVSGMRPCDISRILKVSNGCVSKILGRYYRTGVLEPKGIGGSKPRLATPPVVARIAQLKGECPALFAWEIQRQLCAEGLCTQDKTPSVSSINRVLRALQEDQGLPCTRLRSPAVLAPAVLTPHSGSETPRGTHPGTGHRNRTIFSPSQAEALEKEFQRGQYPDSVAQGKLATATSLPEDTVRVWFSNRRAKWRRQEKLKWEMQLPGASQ

| Sequence | binding signal |
| --- | --- |
| AAGGGGGA | 9.23 upbm affinity estimate (log intensity, higher = more binding, comparable within an allelic series) |
| ATAATTTG | 12 upbm affinity estimate (log intensity, higher = more binding, comparable within an allelic series) |
| GCTGCAGC | 9.38 upbm affinity estimate (log intensity, higher = more binding, comparable within an allelic series) |
| AAATTAGT | 12 upbm affinity estimate (log intensity, higher = more binding, comparable within an allelic series) |
| AGTCCGGC | 9.29 upbm affinity estimate (log intensity, higher = more binding, comparable within an allelic series) |
| CAGCCCGC | 9.12 upbm affinity estimate (log intensity, higher = more binding, comparable within an allelic series) |
| CAGCCGGC | 9.19 upbm affinity estimate (log intensity, higher = more binding, comparable within an allelic series) |
| AATTATGT | 11.8 upbm affinity estimate (log intensity, higher = more binding, comparable within an allelic series) |
| CATATTAA | 11.8 upbm affinity estimate (log intensity, higher = more binding, comparable within an allelic series) |
| AATTAGAA | 11.9 upbm affinity estimate (log intensity, higher = more binding, comparable within an allelic series) |

biological target: PITX2 (Homo sapiens, UniProt Q99697 72-157); assay: PBM; 200 nM protein, PBS; conditions: dsDNA, one strand shown

| Sequence | binding signal |
| --- | --- |
| GAGGACTC | 7.89 upbm affinity estimate (log intensity, higher = more binding, comparable within an allelic series) |
| GACCGTCC | 8.03 upbm affinity estimate (log intensity, higher = more binding, comparable within an allelic series) |
| GAGGCACC | 7.88 upbm affinity estimate (log intensity, higher = more binding, comparable within an allelic series) |

biological target: HOXA2 (Homo sapiens, UniProt O43364 129-215, R185K); assay: PBM; 200 nM protein, PBS; conditions: dsDNA, one strand shown
Sequence (O43364 129-215 R185K): as the sequence (O43364 129-215 R185T) above, with T57K counted along it

| Sequence | binding signal |
| --- | --- |
| CCGCAGAC | 10.2 upbm affinity estimate (log intensity, higher = more binding, comparable within an allelic series) |
| GCTGCAGC | 10.3 upbm affinity estimate (log intensity, higher = more binding, comparable within an allelic series) |
| GAGGCACC | 10.5 upbm affinity estimate (log intensity, higher = more binding, comparable within an allelic series) |

biological target: ALX1 (Homo sapiens, UniProt Q15699 118-204, L144R); assay: PBM; 200 nM protein, PBS; conditions: dsDNA, one strand shown
Sequence (Q15699 118-204 L144R): as the sequence (Q15699 118-204 L144V) above, with V27R counted along it

| Sequence | binding signal |
| --- | --- |
| AATTAAAG | 11 upbm affinity estimate (log intensity, higher = more binding, comparable within an allelic series) |
| AAATTAGT | 10.9 upbm affinity estimate (log intensity, higher = more binding, comparable within an allelic series) |
| GAGGACTC | 6.53 upbm affinity estimate (log intensity, higher = more binding, comparable within an allelic series) |
| AATTATGT | 11.1 upbm affinity estimate (log intensity, higher = more binding, comparable within an allelic series) |
| GACCGTCC | 6.38 upbm affinity estimate (log intensity, higher = more binding, comparable within an allelic series) |
| ACCCTCGG | 6.58 upbm affinity estimate (log intensity, higher = more binding, comparable within an allelic series) |
| AATTTTCA | 9.33 upbm affinity estimate (log intensity, higher = more binding, comparable within an allelic series) |
| GACTGGAC | 6.42 upbm affinity estimate (log intensity, higher = more binding, comparable within an allelic series) |

biological target: T2, PAX4 (Homo sapiens, UniProt O43316 9-242, F177V); assay: PBM; 200 nM protein, PBS; conditions: dsDNA, one strand shown
T2 sequence: T1 sequence with F169V, Q192R

| Sequence | binding signal |
| --- | --- |
| AAGGGGGA | 9.11 upbm affinity estimate (log intensity, higher = more binding, comparable within an allelic series) |
| ATAATTTG | 10.5 upbm affinity estimate (log intensity, higher = more binding, comparable within an allelic series) |
| GCTGCAGC | 9.33 upbm affinity estimate (log intensity, higher = more binding, comparable within an allelic series) |
| AGTCCGGC | 9.3 upbm affinity estimate (log intensity, higher = more binding, comparable within an allelic series) |
| CAGCCCGC | 9.04 upbm affinity estimate (log intensity, higher = more binding, comparable within an allelic series) |
| CAGCCGGC | 9.05 upbm affinity estimate (log intensity, higher = more binding, comparable within an allelic series) |
| AATTATGT | 10.7 upbm affinity estimate (log intensity, higher = more binding, comparable within an allelic series) |
| CATATTAA | 10.8 upbm affinity estimate (log intensity, higher = more binding, comparable within an allelic series) |
| AATTAGAA | 10.5 upbm affinity estimate (log intensity, higher = more binding, comparable within an allelic series) |

biological target: MSX2 (Homo sapiens, UniProt P35548 130-214); assay: PBM; 200 nM protein, PBS; conditions: dsDNA, one strand shown
Sequence (P35548 130-214): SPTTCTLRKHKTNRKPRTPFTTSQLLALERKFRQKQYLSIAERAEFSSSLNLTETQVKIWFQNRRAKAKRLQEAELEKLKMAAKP

| Sequence | binding signal |
| --- | --- |
| CCTGCGAG | 9.6 upbm affinity estimate (log intensity, higher = more binding, comparable within an allelic series) |
| GCTGCAGC | 9.49 upbm affinity estimate (log intensity, higher = more binding, comparable within an allelic series) |
| CAGCCCGC | 9.33 upbm affinity estimate (log intensity, higher = more binding, comparable within an allelic series) |
| AGGAGGCG | 9.43 upbm affinity estimate (log intensity, higher = more binding, comparable within an allelic series) |
| CAGCCGGC | 9.21 upbm affinity estimate (log intensity, higher = more binding, comparable within an allelic series) |
| ACGGAGGC | 9.53 upbm affinity estimate (log intensity, higher = more binding, comparable within an allelic series) |
| CCGTCTAG | 9.39 upbm affinity estimate (log intensity, higher = more binding, comparable within an allelic series) |
| CGTGGAGC | 9.61 upbm affinity estimate (log intensity, higher = more binding, comparable within an allelic series) |

biological target: ALX3 (Homo sapiens, UniProt O95076 139-225); assay: PBM; 200 nM protein, PBS; conditions: dsDNA, one strand shown
Sequence (O95076 139-225): as the sequence (O95076 139-225 N203Q) above, with Q65N counted along it

| Sequence | binding signal |
| --- | --- |
| AATTAAAG | 12.3 upbm affinity estimate (log intensity, higher = more binding, comparable within an allelic series) |
| ACGGAGGC | 7.71 upbm affinity estimate (log intensity, higher = more binding, comparable within an allelic series) |
| GAGAGCGC | 7.6 upbm affinity estimate (log intensity, higher = more binding, comparable within an allelic series) |
| GAGGCACC | 7.72 upbm affinity estimate (log intensity, higher = more binding, comparable within an allelic series) |

biological target: T3, PAX4 (Homo sapiens, UniProt O43316 9-242, F177Y); assay: PBM; 200 nM protein, PBS; conditions: dsDNA, one strand shown
T3 sequence: T1 sequence with F169Y, Q192R

| Sequence | binding signal |
| --- | --- |
| AAGGGGGA | 9.2 upbm affinity estimate (log intensity, higher = more binding, comparable within an allelic series) |
| ATAATTTG | 10.9 upbm affinity estimate (log intensity, higher = more binding, comparable within an allelic series) |
| GCTGCAGC | 9.42 upbm affinity estimate (log intensity, higher = more binding, comparable within an allelic series) |
| AGTCCGGC | 9.32 upbm affinity estimate (log intensity, higher = more binding, comparable within an allelic series) |
| CAGCCCGC | 8.99 upbm affinity estimate (log intensity, higher = more binding, comparable within an allelic series) |
| CAGCCGGC | 9.05 upbm affinity estimate (log intensity, higher = more binding, comparable within an allelic series) |
| AATTATGT | 11 upbm affinity estimate (log intensity, higher = more binding, comparable within an allelic series) |
| CATATTAA | 11 upbm affinity estimate (log intensity, higher = more binding, comparable within an allelic series) |
| AATTAGAA | 10.9 upbm affinity estimate (log intensity, higher = more binding, comparable within an allelic series) |

biological target: PROP1 (Homo sapiens, UniProt O75360 56-141); assay: PBM; 200 nM protein, PBS; conditions: dsDNA, one strand shown
Sequence (O75360 56-141): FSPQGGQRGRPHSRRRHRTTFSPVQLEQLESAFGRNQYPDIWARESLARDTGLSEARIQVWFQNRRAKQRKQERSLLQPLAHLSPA

| Sequence | binding signal |
| --- | --- |
| AATTAAAG | 11.2 upbm affinity estimate (log intensity, higher = more binding, comparable within an allelic series) |
| AATTTATC | 9.59 upbm affinity estimate (log intensity, higher = more binding, comparable within an allelic series) |
| TGCCAGCA | 6.8 upbm affinity estimate (log intensity, higher = more binding, comparable within an allelic series) |
| ACGGAGGC | 6.67 upbm affinity estimate (log intensity, higher = more binding, comparable within an allelic series) |
| AATTATGT | 11 upbm affinity estimate (log intensity, higher = more binding, comparable within an allelic series) |
| CGGGCCTC | 6.76 upbm affinity estimate (log intensity, higher = more binding, comparable within an allelic series) |
| CACAGCTC | 6.72 upbm affinity estimate (log intensity, higher = more binding, comparable within an allelic series) |
